Assay [1] can be described thus: CCTE_Shafer_MEA_acute_interburst_interval_mean: CCTE's Neural Acute Assay for Mean Interburst Interval, Shafer Lab (AID 2284016).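 Further: percent change of mean interburst interval versus each well's own pre-dose baseline; curves fitted for decrease in interburst interval relative to DMSO.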 The procedure, abridged:
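Primary rat cortical neurons on 16-electrode MEA wells were recorded 40 min at baseline on DIV 13 or 15, then 40 min after compound (0.03-40 uM), at 37 C. Value is percent change in mean interburst interval per well, DMSO as negative control.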

Assay [2] is described as follows: CCTE_Shafer_MEA_acute_burst_percentage_std: CCTE's Neural Acute Assay for Standard Deviation of Burst Percentage, Shafer Lab (AID 2284018).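 Further: fitted in the negative direction so actives lower burst percentage SD.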 The procedure, abridged:
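Value is percent change from baseline in the across-electrode SD of spikes-in-bursts percentage, wells with >/= 10 active electrodes. Acute 40-min exposure to 0.03-40 uM on DIV 13 or 15 rat cortical cultures, recorded at 37 C after 40-min baseline.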

Assay [3] can be described thus: CCTE_Shafer_MEA_acute_per_network_burst_spike_number_mean: CCTE's Neural Acute Assay for Average Number of Spikes in a Network Burst, Shafer Lab (AID 2284019).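 On AC50: curve fitted for loss of signal so actives reduce spikes per network burst.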 The procedure, abridged: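 Percent change from baseline in mean spikes per network burst, spikes detected at 8x rms noise. Each compound at 0.03-40 uM in at least three wells of rat cortical cultures, recorded 40 min before and 40 min during exposure.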

Assay [4] can be described thus: CCTE_Shafer_MEA_acute_per_network_burst_spike_number_std: CCTE's Neural Acute Assay for Standard Deviation of Number of Spikes in a Network Burst, Shafer Lab (AID 2284020).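 Further: fitted for decrease in spike-number SD versus DMSO so actives lower it.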 The procedure, abridged:
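Endpoint: percent change from 40 min baseline in standard deviation of spikes per network burst, after 40 min compound exposure (0.03-40 uM, 37 C). Cortical rat neurons on MEA at DIV 13 or 15; spikes detected at 8x rms noise, 300-5000 Hz band-pass.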

Assay [5] is described as follows: CCTE_Shafer_MEA_acute_network_burst_percentage: CCTE's Neural Acute Assay for Percentage of Network Bursts, Shafer Lab (AID 2284022).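 Further: curves fitted for loss so actives lower network burst percentage.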 The essentials:
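Network burst percentage (spikes in network bursts divided by total spikes) recorded at 37 C over 40 min baseline and 40 min after compound, 0.03-40 uM, in rat cortical cultures at DIV 13 or 15. Analysed as percent change from baseline versus DMSO.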

Assay [6] in a line: CCTE_Shafer_MEA_acute_cross_correlation_area: CCTE's Neural Acute Assay for Area of Cross Correlation, Shafer Lab (AID 2284024).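 Further: area under pooled inter-electrode spike cross-correlation near zero lag as percent change from own baseline; curves fitted for loss of cross-correlation area so actives lower synchrony.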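 On outcome: rat primary cortical neuron networks on 48-well MEA at DIV 13 or 15 with 40 min exposure.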 The essentials:
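Percent change in well-wide cross-correlation area (window around zero lag) between 40 min baseline and 40 min post-compound recordings, 37 C; rat cortical cultures on MEA at DIV 13 or 15, dosed 0.03-40 uM, wells needing >/= 10 active electrodes.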

Assay [7] is described as follows: CCTE_Shafer_MEA_acute_synchrony_index: CCTE's Neural Acute Assay for Synchrony, Shafer Lab (AID 2284027).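 Further: network synchrony index of spontaneous spiking in primary rat cortical neurons on MEAs; fitted for loss of signal so actives lower synchrony relative to DMSO.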 The essentials: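 Acute exposure of rat primary cortical neurons (DIV 13 or 15) at 0.03-40 uM. Synchrony index, 40 min before vs after, as % change relative to DMSO control.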
Assay [8] is described as follows: CCTE_Shafer_MEA_dev_per_burst_spike_percent: CCTE's Neural Network Formation Assay for Percent of Spikes in a Burst, Shafer Lab (AID 2284032).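 On AC50: fitted as a decrease in burst spike percentage below DMSO baseline.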 The essentials: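 Value is trapezoidal AUC over recordings on days 5, 7, 9 and 12 of the well-mean fraction of spikes falling in single-electrode bursts; rat cortical cultures exposed continuously from plating, treatment renewed DIV 5 and 9, fitted downward against DMSO.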

A short description of assay [9]: CCTE_Shafer_MEA_dev_burst_rate: CCTE's Neural Network Formation Assay for Burst Rate, Shafer Lab (AID 2284042).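 On AC50: potency for loss of burst rate below DMSO control.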 The essentials: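 Rat primary cortical cultures on PEI/laminin MEA; compound from plating, re-dosed at DIV 5, 9 media change. Single-electrode bursts/recording length, well mean of active electrodes; AUC over DIV 5–12 recordings; loss-of-signal vs DMSO.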

Assay [10] in a line: CCTE_Shafer_MEA_dev_bursting_electrodes_number: CCTE's Neural Network Formation Assay for Number of Bursting Electrodes, Shafer Lab (AID 2284043; active means hit-call score of the fitted dose curve at least 0.9, where 1 is the maximum;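 on AC50: potency is for loss of bursting electrodes relative to DMSO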). The procedure, abridged: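 Number of electrodes reaching ≥1 burst every 2 min was recorded at DIV 5, 7, 9 and 12 and collapsed as trapezoidal area under the curve. Cultures were rat cortical neurons on MEA plates, dosed continuously from plating with medium and treatment refreshed on DIV 5 and 9.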

The nature of assay [11]: CCTE_Shafer_MEA_dev_per_burst_interspike_interval: CCTE's Neural Network Formation Assay for Burst Interspike Interval, Shafer Lab (AID 2284044).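 On AC50: potency for a decrease of within-burst interspike interval below DMSO level.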 The procedure, abridged:
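Mean interspike interval within single-electrode bursts, averaged over bursting electrodes, from rat cortical cultures on MEA plates recorded on days 5, 7, 9 and 12. Continuous compound exposure from plating; trapezoidal AUC fitted downward relative to DMSO.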

Assay [12] can be described thus: CCTE_Shafer_MEA_dev_burst_duration_mean: CCTE's Neural Network Formation Assay for Mean Burst Duration, Shafer Lab (AID 2284045).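 On AC50: curve fitted for loss meaning shorter burst duration than DMSO.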 The essentials: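 Mean single-electrode burst duration (first to last spike), averaged over bursting electrodes per well, then integrated as area-under-curve across recordings at days 5, 7, 9 and 12. Rat cortical cultures on MEAs, compound present from plating, refreshed at feeds.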

The nature of assay [13]: CCTE_Shafer_MEA_dev_interburst_interval_mean: CCTE's Neural Network Formation Assay for Mean Interburst Interval, Shafer Lab (AID 2284046).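 Further: well-mean interburst interval of bursting electrodes as AUC over four recording days; curve fitted for decrease in interburst interval relative to DMSO.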 The procedure, abridged: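 Rat cortical neurons, 1.5 x 10^5 cells/well, 48-well MEA; compound from day 0 through DIV 12, media and treatment renewed DIV 5/9. Recordings DIV 5, 7, 9, 12; well-mean interburst interval → trapezoidal AUC, loss direction vs DMSO.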

Assay [14] is described as follows: CCTE_Shafer_MEA_dev_inter_network_spike_interval_mean: CCTE's Neural Network Formation Assay for Mean Inter-network Spike Interval, Shafer Lab (AID 2284047). The procedure, abridged:
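Primary rat cortical neurons on PEI-coated 48-well MEAs (16 electrodes/well) were exposed from plating day 0 to DIV 12, with dosing renewed at DIV 5 and 9. Recordings at DIV 5, 7, 9, 12 were collapsed by trapezoidal AUC, loss-of-signal fit vs DMSO.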

The nature of assay [15]: CCTE_Shafer_MEA_dev_network_spike_number: CCTE's Neural Network Formation Assay for Number of Network Spikes, Shafer Lab (AID 2284048).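 Further: synchronized bursts across electrodes counted on days 5 7 9 12 and integrated as AUC.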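 On AC50: fit as a loss of signal meaning fewer network spikes than DMSO.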 The essentials: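 Number of network spikes (coordinated firing across electrodes) recorded on days 5, 7, 9 and 12 and summarised as area under the curve. Rat cortical cultures on MEA, continuous compound exposure with full medium/treatment exchange at DIV 5 and 9.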

Assay [16] can be described thus: CCTE_Shafer_MEA_dev_network_spike_peak: CCTE's Neural Network Formation Assay for Mean Number of Electrodes in Network Spike, Shafer Lab (AID 2284049).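 On AC50: fitted for loss of signal meaning fewer electrodes in network spikes than DMSO.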 The essentials: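 Rat cortical primary culture, 1.5 x 10^5 cells/well, 48-well MEA (16 electrodes/well). Dosing day 0 through DIV 12, full media/compound exchange DIV 5, 9. AxIS adaptive spike detection; AUC over days 5/7/9/12; loss-of-signal vs DMSO.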

Assay [17] concerns the target Estrogen receptor (Homo sapiens) (UniProt P03372). Nature of the assay: CCTE_Deisenroth_AIME_384WELL_LUC_Active: CCTE's 384-well Estrogen Receptor Transactivation Assay with AIME metabolic competence (ERTA luciferase; metabolism positive), Deisenroth Lab (AID 2284030; active means hit-call score of the fitted dose curve at least 0.9, where 1 is the maximum). The essentials: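 VM7Luc4E2 breast cells were given, for 24 hours, medium pre-incubated for 2 hours with parent chemical (0.002-200 uM, 10 concentrations) and alginate-encapsulated phenobarbital/beta-naphthoflavone-induced rat hepatic S9. Luciferase gain of signal was fitted against 17beta-estradiol; n=4 or more.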

The target is the same in assay [18]. Nature of the assay: CCTE_Deisenroth_AIME_384WELL_LUC_Shift: CCTE's 384-well Estrogen Receptor Transactivation Assay with AIME metabolic competence data shift (ERTA luciferase; difference in metabolism positive and negative), Deisenroth Lab (AID 2284041).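 Further: shift is response with S9 minus without S9 so positive means metabolism raised ER signal.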 The essentials: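 Test chemicals (0.002–200 uM, 10-point) were pre-incubated 2 h with alginate microspheres containing phenobarbital/beta-naphthoflavone-induced male Sprague Dawley rat liver S9 or water, then medium was transferred to VM7Luc4E2 cells for 24 h luciferase readout; shift = S9-positive minus S9-negative normalized response.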

Assay [19] can be described thus: CCTE_Deisenroth_AIME_384WELL_CTox_Active: Cytotoxicity Assessment (CTOX) in CCTE's 384-well Estrogen Receptor Transactivation Assay with AIME metabolic competence (metabolism positive), Deisenroth Lab (AID 2284037; active means hit-call score of the fitted dose curve at least 0.9, where 1 is the maximum;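 further: chemicals first conditioned 2 h by alginate-bound induced rat liver S9 before cells; activity means signal loss indicating cell death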). The essentials: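 Cytotoxicity in VM7Luc4E2 breast cells, 24 hour, measured as protease-substrate fluorescence loss, after 2-hour metabolic conditioning with induced rat hepatic S9 in alginate microspheres. Concentrations 0.002 - 200 uM, 10 points, bidirectional fitting.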

Assay [20] can be described thus: CCTE_Deisenroth_AIME_384WELL_CTox_Inactive: Cytotoxicity Assessment (CTOX) in CCTE's 384-well Estrogen Receptor Transactivation Assay without AIME metabolic competence (metabolism negative), Deisenroth Lab (AID 2284039; active means hit-call score of the fitted dose curve at least 0.9, where 1 is the maximum;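 further: cell viability via live-cell protease substrate cleaved to fluorescent probe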). The essentials: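 VM7Luc4E2 human breast cells received conditioned medium from a 2 h incubation of chemical with alginate-water microspheres (no S9), then were exposed 24 h. Viability was read as protease-substrate cleavage to a fluorescent probe; loss of signal was fitted bidirectionally over 0.002–200 uM.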

Where “and” joins values, the source holds several entries; their conditions need not be identical. Equal entries are not always repeated. Inconclusive results are not listed. More than one record can exist for a structure, and the calls need not agree. Calls of active or inactive are those of the source. How the source made its calls, unless noted: active means hit-call score of the fitted dose curve at least 0.9, where 1 is the maximum; inactive means score below 0.9.

For orientation: AC50 means the concentration giving half of the maximal activity seen.

Sequence of Estrogen receptor (Homo sapiens) (P03372 whole entry, looked up): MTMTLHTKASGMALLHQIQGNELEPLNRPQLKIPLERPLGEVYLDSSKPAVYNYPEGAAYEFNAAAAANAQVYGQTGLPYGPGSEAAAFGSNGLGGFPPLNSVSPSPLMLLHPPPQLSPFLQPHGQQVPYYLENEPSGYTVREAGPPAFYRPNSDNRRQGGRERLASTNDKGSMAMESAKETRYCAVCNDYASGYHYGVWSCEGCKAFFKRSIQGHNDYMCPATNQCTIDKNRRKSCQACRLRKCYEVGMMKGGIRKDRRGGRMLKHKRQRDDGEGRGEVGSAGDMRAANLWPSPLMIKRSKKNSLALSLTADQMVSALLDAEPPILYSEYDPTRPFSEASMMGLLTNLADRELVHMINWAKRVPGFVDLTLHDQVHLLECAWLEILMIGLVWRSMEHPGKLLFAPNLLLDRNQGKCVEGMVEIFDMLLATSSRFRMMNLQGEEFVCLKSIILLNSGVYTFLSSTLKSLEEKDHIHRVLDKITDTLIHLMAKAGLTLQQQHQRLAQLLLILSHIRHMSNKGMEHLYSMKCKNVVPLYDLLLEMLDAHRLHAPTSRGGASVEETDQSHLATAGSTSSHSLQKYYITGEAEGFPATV

Consider `CC1(C)C(C=C(Cl)Cl)C1C(=O)OC(C#N)c1ccc(F)c(Oc2ccccc2)c1` (stereo not given), for which the result in [1], in [2], in assay [9], in assay [11], in [13] and in [14] was inactive. Further, the AC50 in assay [2] is 5.28 µM (active); in assay [3], 54.4 nM (active) and 609 nM (active); in [4] it was 81.2 nM (active) and 622 nM (active); in [5] it was 171 nM (active) and 612 nM (active); in assay [6], 20.3 nM (active) and 102 nM (active); in [7], 117 nM (active) and 558 nM (active). Also, the AC50 is 2.63 µM (active) and 27.9 µM (active) and 19.5 µM (active) in assay [8]; 1.07 µM (active) and 259 nM (active) in assay [9]; 2.28 µM (active) and 25.9 µM (active) and 9.56 µM (active) in [10]; 10 µM (active) in assay [11]; 2.04 µM (active) and 8.68 µM (active) and 7.93 µM (active) in [12]; 49.9 µM (active) and 21 µM (active) in [13]. In addition, the AC50 in assay [15] is 235 nM (active) and 10.6 µM (active) and 6.32 µM (active); in assay [16], 10 µM (active) and 11.1 µM (active) and 15 µM (active).

With `CNC(=O)Oc1ccccc1OC(C)C`, the compound was classed as inactive in assay [17] and in assay [18].

Regarding `ClC1C(Cl)C(Cl)C(Cl)C(Cl)C1Cl` (stereo not given), the compound was called inactive in [1], in assay [2], in [4], in assay [8], in assay [9] and in [10]. Besides, the call in assay [11], in assay [12], in [14], in assay [15] and in [16] was inactive. Besides, the AC50 in [3] was 1.23 µM (active); in [6], 9.69 µM (active); in [7], 1.22 µM (active).

As to `CNC(=O)/C=C(\C)OP(=O)(OC)OC`, the outcome in assay [1], in [2], in assay [3], in assay [4], in assay [5] and in [6] was inactive. The compound was classed as inactive in assay [7], in assay [17], in assay [19] and in assay [18].

`O=C(O)CCCOc1ccc(Cl)cc1Cl`: the compound was called inactive in assay [1], in assay [2], in [3], in [4], in [5] and in [6]. Besides, the compound was classed as inactive in assay [7].

In the case of `COP(=S)(OC)Oc1ccc(SC)c(C)c1`, the compound was called inactive in assay [1], in assay [3], in [4], in [5] and in assay [6]. The AC50 is 33.2 µM (active) in [2] and 29.1 µM (active) in assay [7].

Consider `COP(=O)(OC)OC=C(Cl)Cl`, for which the outcome in assay [17], in assay [8], in assay [19], in [18], in [9] and in [10] was inactive. The outcome in assay [11], in [12], in assay [13], in assay [14], in [15] and in [16] was inactive. Moreover, the AC50 in assay [8] was 4.26 µM (active); in assay [9], 1.16 µM (active); in [10], 659 nM (active); in assay [11] it was 10.1 µM (active); in assay [13] it was 2.02 µM (active); in [15], 983 nM (active). In addition, the AC50 in assay [16] is 2.87 µM (active).

As for `O=C(O)COc1ccc(Cl)cc1Cl`, the compound was called inactive in assay [8], in assay [20], in assay [9], in assay [11], in assay [12] and in assay [13]. In addition, the compound was classed as inactive in assay [14] and in [15]. Further, the values for the AC50 in assay [10] and in assay [16] were 30900 nM (active) and 50 µM (active), respectively.

Consider `CCc1ccc(C(=O)NN(C(=O)c2cc(C)cc(C)c2)C(C)(C)C)cc1`, for which the call in [17], in assay [19], in assay [20] and in assay [18] was inactive.

Regarding `Oc1ccc(Cl)cc1Cc1ccccc1`, the compound was called inactive in [1] and in [4]. The AC50 in assay [2] is 8.33 µM (active); in [3], 1.57 µM (active); in assay [5], 5.05 µM (active); in assay [6], 0.457 µM (active); in assay [7], 5.05 µM (active).

The record behind these values is PubChem BioAssay (EPA / NIEHS).
